Screening data deposited in PubChem BioAssay by National Center for Advancing Translational Sciences (NCATS).
FMDV inh: antivirals against foot and mouth disease virus. Potency, µM (series often up to 57.9 µM), for inactives: at the top dose activity change, negative = inhibition, usual class: inhibitors. 410,000 compounds, 1.2% hits. FMDV antiviral cell-based qHTS; calls by dose curve; tested in HEK293T cells; also: read-out not given here; potency is read from the fitted curve at half-maximal effect; nearly all actives have a fitted effect of over 45% in size
LASV entry inh: blocks Lassa virus binding to or entry into cells. 300,000 compounds, 1.2% hits. AID 540256. Potency, µM (top dose mostly 37.9 µM), for inactives: at the top dose activity change, negative = inhibition, usual class: inhibitors. Lassa virus pseudotype entry inhibition, cell reporter; calls by dose curve; tested in HEK293 cells; also: potency is read from the fitted curve at half-maximal effect; nearly all actives have a fitted effect of over 50% in size
MARV entry inh: inhibitors of Marburg virus binding or cell entry | Marburg virus pseudotyped entry inhibition, cell reporter | Potency, µM (highest dose often 37.8 µM), without a hit: top-dose activity change, negative = inhibition, hits mostly inhibitors | 300,000 compounds, 1.8% hits | AID 540276; calls by dose curve; tested in HEK293 cells; also: potency is read from the fitted curve at half-maximal effect
Vaccinia Venus: vaccinia inhibition (Venus reporter) | Vaccinia virus Venus reporter expression, fluorescence | Potency, µM (top dose mostly 36.5 µM), inactives show at the top dose activity change, negative = inhibition, actives largely listed as inhibitors | 330,000 compounds, 0.46% hits | AID 720580; calls by dose curve; tested in A549 cells; also: potency is read from the fitted curve at half-maximal effect; nearly all actives have a fitted effect of over 30% in size
Vaccinia mCherry: inhibitors of vaccinia virus infection (mCherry reporter signal) | Vaccinia virus mCherry reporter infection, fluorescence | AID 720579 | Potency, µM (top dose mostly 36.5 µM), for inactives: at the highest dose activity change, negative = inhibition, most hits filed as inhibitors | 310,000 compounds, 0.63% hits; calls by dose curve; tested in A549 cells; also: potency is read from the fitted curve at half-maximal effect; nearly all actives have a fitted effect of over 35% in size
HCMV antiviral: inhibitors of human cytomegalovirus | 410,000 compounds, 4.5% hits | activity change, negative = inhibition, % at 57.5 µM | HFF cells, HCMV-luciferase reporter, 72 h; stronger effect = lower value | AID 1259415; in the data active = activity change below about -60%; inconclusive = no clear call, values can overlap the other calls; inactive = above about -39%
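Steps: HFFs plated, 16 h 37C; compounds added; HCMV-luciferase added to MOI 1 PFU/cell; 72 h 37C; OneGlo reagent, 5 min room temperature; luminescence read, normalized to controls.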
* = called active by the depositor; i = inactive; ? = inconclusive; / = no result shown; ! = repeats disagree; [ ] = another dose, or the depositor's remark. Sampled rows, rich in hits. Any-hit rate of the full collection: about 6.5%. % is scaled to controls: 0 for no effect and ±100 for the full control effect.

SMILES	FMDV inh	LASV entry inh	MARV entry inh	Vaccinia Venus	Vaccinia mCherry	HCMV antiviral
O=C(Nc1cccc(S(=O)(=O)NC2=NCCC2)c1)c1cc(-c2ccco2)nc2ccccc12	27%	?	-20%	3%	i	8
O=C(Nc1nccs1)C1CC=CCC1 (stereo unspecified)	12%	3%	7%[46.1 µM]	-6%	-11%	-69*
COc1ccc(CC(=O)OCC(=O)N2N=C(c3ccccc3)CC2c2ccc(OC)cc2)cc1 (stereo unspecified)	4%	-8%	?	-20%	-12%	-9
COc1ccc(NC(=O)c2ccc(-c3ccc(-c4noc(C)n4)cc3C)cc2)cc1N1CCN(C)CC1	-8%	?	2.5µM*	?	-14%	-20
CCOC(=O)C1CCN(c2ncnc3c2oc2ccccc23)CC1	/	-23%	-7%	-3%	-21%	41
CCOc1cc(CNCCO)cc(Br)c1OCc1ccc(Cl)cc1	?	?	?	?	?	-99*
C=C(C)C(=O)Nc1cccc(C2=NOC3(C2)C[C@@H](C(N)=O)N(C(=O)c2cc([N+](=O)[O-])cc([N+](=O)[O-])c2C)C3)c1 (stereo partly specified)	1%	/	/	-8%	-16%	53
O=C(N[C@H]1CC[C@@]23CCCN2C(=O)CCC[C@H]3[C@H]1Cc1ccccc1)C1CCOC1 (stereo partly specified)	/	/	/	/	/	-10
COc1ccc(CN2CCC(C(=O)Nc3ccc(Oc4ccccc4)nc3)CC2)cc1F	?	?	?	-24%	-2%	-70*
CCN1CCN(c2nc3c(C)cccn3c(=O)c2/C=C(\C#N)C(=O)NC)CC1	-8%	?	-7%	-14%	-12%	-72*
Cc1cc(-c2nnc3n2N=C(c2ccc(-c4ccccc4)cc2)CS3)n[nH]1	?	?	?	?	11µM*	77
COCCOC(=O)c1c(C)n(S(=O)(=O)c2ccc(C)cc2)c2ccc(NS(=O)(=O)c3ccc(C)cc3)cc12	-1%	?	?	-8%	-15%	18
O=C(CCCCCl)Nc1c2c(nc3ccccc13)CCC2	-10%	-9%[46.1 µM]	3%[46.1 µM]	-14%	i	9
OCCC1CN(Cc2ccc(Oc3ncccn3)cc2)CCN1C1CCCCC1 (stereo unspecified)	-19%	/	/	/	/	-25
Oc1ccccc1/C=N/Nc1cc(N2CCCC2)nc(N2CCCC2)n1	14%	?	2.3µM*	?	?	-35
CC1=C(/C=C/C(C)=C/C=C/C(C)=C/C(=O)Nc2ccc(O)cc2)C(C)(C)CCC1	?	10µM*	?	?	?	-77*
CCOC(=O)c1ccc(NC(=S)N(CCCN2CCCCC2)Cc2ccco2)cc1	-2%	-17%	13µM*	-15%	-15%	?
N=c1ccn2c(n1)OCC1C2O[C@@H](O)[C@H]1O (stereo partly specified)	-10%	/	/	/	/	/
CCN(CC)c1ccc(/C=N/NC(=O)CCC(=O)NCc2ccccc2)c(O)c1	14%	?	?	?	10µM*	-16
CC1(Cc2ccc3ccccc3n2)C(=O)Nc2ccc(OC(F)(F)F)cc21 (stereo unspecified)	-21%	/	/	-18%	28%	-98*
COCc1c(C(=O)N2CC3CCC2C3)cnn1-c1nccc(-c2ccccc2OC)n1 (stereo unspecified)	31%	/	/	-9%	-20%	/
O=C(NCCCn1ccnc1)C(=O)NCc1ccc(Cl)cc1	0%	0%	20%[46.1 µM]	9%	-1%	17
O=C(COc1ccc(Br)cc1)N1CCN(Cc2c[nH]c3ccccc23)CC1	-25%	?	?	?	14µM*	10
CC(C)n1cc(-c2nc(C(=O)NN)cs2)c(=O)n(Cc2ccccc2)c1=O	-15%	-4%	4%	-14%	-23%	-68*
CC(=O)c1nn(-c2cccc(Br)c2)cc1C(=O)c1ccc(C)cc1	8%	?	-30%	/	/	-69*
SMILES	FMDV inh	LASV entry inh	MARV entry inh	Vaccinia Venus	Vaccinia mCherry	HCMV antiviral
CCN(c1ccccc1)S(=O)(=O)c1ccc(NCC2COc3ccccc3O2)nc1 (stereo unspecified)	?	16µM*	?	/	/	8
COc1ccc(C(=O)Nc2ccc(NC(=O)c3cccs3)cc2)cc1Cl	8%	6%	26%	/	/	-76*
COc1ccc(S[C@]2(C(=O)N3CCCC3)CC(=O)N(c3ccc(Cl)cc3)[C@@H]2c2ccc(OC)cc2)cc1	/	/	/	/	/	-20
COc1ccc2ncn(-c3cc(OC(C)c4ccccc4Cl)c(C(N)=O)s3)c2c1 (stereo unspecified)	/	0.1µM*	/	/	/	/
Cc1cc(C(=O)CSc2nncs2)c(C)n1-c1c(C)n(C)n(-c2ccccc2)c1=O	/	12%	18%	-9%	-14%	-21
COc1cccc(-c2nc(N3CCN(C)CC3)c3ccccc3n2)c1	1%	/	/	/	/	/
CC1(C)CC(=O)C2=C(C1)NC(SCC(=O)Nc1ccccc1)=C(C#N)C21CCCCC1	28µM*	0%	?	10%	/	-27
NS(=O)(=O)c1ccc(CCNCc2ccccc2OCc2ccc(Cl)cc2)cc1	-25%	?	?	-14%	-12%	-16
Fc1ccc(-n2nnnc2-c2cnc(-c3cccs3)nc2C(F)(F)F)cc1	16µM*	?	?	/	/	-86*
Cc1cc(=O)n2[nH]c(NCc3c(F)cccc3Cl)nc2n1	11%	-7%	5%[46.1 µM]	-4%	-8%	30
Cc1cc2cc(CCNC(=O)c3cccs3)c(=O)[nH]c2cc1C	5%	?	-6%	-23%	-22%	-99*
COC(=O)c1cccc(-n2nnnc2SCC(=O)Nc2nc3c(s2)CCCC3)c1	-29%	0%	0%	-10%	/	32
CCN(CC)P(=O)(Nc1ccccc1Br)c1ccc(N(C)C)cc1NC(=O)c1ccco1 (stereo unspecified)	?	-17%[46.1 µM]	?	-2%	-11%	-61*
CCCCC(=O)NC(c1ccc(N(CC)CC)cc1)c1ccc2cccnc2c1O (stereo unspecified)	-2%	?	?	?	?	-96*
N#Cc1ccc(-c2ccc(OCC(=O)Nc3cccnc3)cc2)cc1	?	-14%	?	-15%	-11%	-69*
Cc1ccc(Nc2nnc(-c3ccc(C)c(S(=O)(=O)N4CCOCC4)c3)c3ccccc23)c(C)c1	-19%	?	/	-32%	-15%	-66*
CCCN(CCC)c1nc(-c2ccccn2)nc2ccccc12	?	?	?	?	4.5µM*	-100*
